PubChem BioAssay AID1159580 (chemical genetic matrix, 2015)
Values joined by “and” are separate entries in the source; they are usually repeats but may differ in a detail not shown here. Equal values may be shown once. The whole screen tested about 5,500 compounds, of which about 2,000 (36%) were called active. About 18% were inconclusive and are not listed. No stated cut-off is given here; in the data, active means normalized growth mostly below about 0.91 (no sharp cut-off); inconclusive means no clear call, values can overlap the other calls; inactive means mostly above about 0.92. The list shows a part of the results.

Assay: chemical genetic growth profiling, strain panel (AID 1159580);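 further: tested at 20 µM; growth read once vehicle control cultures reached saturation at 30 °C; 1 = growth at the plate median or of vehicle wells; lower values mean less growth of the strain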
Conditions: S. cerevisiae deletion strains, growth OD

Measured: normalized growth

CCC(C)(C)C(=O)O[C@H]1C[C@@H](C)C=C2C=C[C@H](C)[C@H](CC[C@@H]3C[C@@H](O)CC(=O)O3)[C@H]21
active: locus YAL021C, strain ccr4, active compounds read low 0.703 | locus YAL026C, strain drs2, active compounds read low 0.828 | locus YBL061C, strain skt5, active compounds read low 0.855 | locus YBR023C, strain chs3, active compounds read low 0.841 | locus YBR231C, strain swc5, active compounds read low 0.776 | locus YBR279W, strain paf1, active compounds read low 0.851 | locus YCL016C, strain dcc1, active compounds read low 0.909 | locus YDR137W, strain rgp1, active compounds read low 1.35 [resistant] | locus YDR392W, strain spt3, active compounds read low 0.528 | locus YER015W, strain faa2, active compounds read low 0.842 | locus YGL253W, strain hxk2, active compounds read low 0.787 | locus YGR229C, strain SMI1, active compounds read low 0.783 | locus YHR027C, strain rpn1, active compounds read low 0.875 | locus YHR142W, strain chs7, active compounds read low 0.79
inactive: locus YAL013W, strain DEP1, active compounds read low 0.99 | locus YAL030W, strain snc1, active compounds read low 1.01 | locus YBR009C, strain hhf1, active compounds read low 0.912 | locus YBR021W, strain FUR4, active compounds read low 0.861 | locus YBR171W, strain sec66, active compounds read low 0.998 | locus YBR229C, strain ROT2, active compounds read low 1.01 | locus YCL011C, strain gbp2, active compounds read low 0.944 | locus YCL029C, strain bik1, active compounds read low 1.04 | locus YCL061C, strain MRC1, active compounds read low 1.01 | locus YCL069W, strain vba3, active compounds read low 0.955 | locus YCR088W, strain abp1, active compounds read low 1.02 | locus YDL005C, strain med2, active compounds read low 1.02 | locus YDL035C, strain GPR1, active compounds read low 0.97 | locus YDL040C, strain nat1, active compounds read low 0.997 | locus YDL074C, strain BRE1, active compounds read low 0.866 | locus YDL101C, strain DUN1, active compounds read low 0.98 | locus YDL134C, strain PPH21, active compounds read low 1.01 | locus YDL185W, strain tfp1, active compounds read low 0.955 | locus YDL192W, strain arf1, active compounds read low 1.02 | locus YDR001C, strain nth1, active compounds read low 1.02 | locus YDR069C, strain doa4, active compounds read low 1 | locus YDR101C, strain arx1, active compounds read low 1.04 | locus YDR150W, strain NUM1, active compounds read low 1.01 | locus YDR159W, strain sac3, active compounds read low 0.93 | locus YDR162C, strain NBP2, active compounds read low 0.937 | locus YDR195W, strain ref2 1.01 | locus YDR297W, strain sur2, active compounds read low 0.999 | locus YDR318W, strain mcm21, active compounds read low 1 | locus YDR334W, strain swr1, active compounds read low 0.941 | locus YDR335W, strain msn5, active compounds read low 0.979 | locus YDR388W, active compounds read low 1.02 | locus YDR502C, strain sam2, active compounds read low 1.02 | locus YEL003W, strain gim4, active compounds read low 0.973 | locus YEL037C, strain rad23, active compounds read low 1 | locus YEL061C, strain CIN8 (second series), active compounds read low 0.988 | locus YEL061C, strain CIN8, active compounds read low 0.995 | locus YER016W, strain bim1, active compounds read low 0.953 | locus YER110C, active compounds read low 1.04 | locus YER111C, strain swi4, active compounds read low 1.01 | locus YER155C, strain BEM2 (second series), active compounds read low 1 | locus YER155C, strain BEM2, active compounds read low 0.996 | locus YER167W, strain BCK2, active compounds read low 0.982 | locus YFR010W, strain ubp6, active compounds read low 0.973 | locus YGL078C, strain dbp3, active compounds read low 1.03 | locus YGL086W, strain mad1, active compounds read low 0.991 | locus YGL167C, strain pmr1, active compounds read low 1.01 | locus YGL173C, strain kem1, active compounds read low 0.997 | locus YGL227W, strain vid30, active compounds read low 1.02 | locus YGL240W, strain doc1, active compounds read low 1.03 | locus YGL248W, strain PDE1, active compounds read low 1.01 | locus YGR078C, strain PAC10, active compounds read low 0.966 | locus YGR135W, strain pre9, active compounds read low 1.01 | locus YGR252W, strain gcn5, active compounds read low 0.983 | locus YHR013C, strain ard1, active compounds read low 0.912 | locus YHR030C, strain SLT2, active compounds read low 1.02 and 0.921 | locus YHR079C, strain IRE1 (second series), active compounds read low 1.03 | locus YHR079C, strain IRE1, active compounds read low 0.948 | locus YHR094C, strain hxt1, active compounds read low 1.03 | locus YHR129C, strain ARP1, active compounds read low 1.02 | locus YHR200W, strain rpn10, active compounds read low 1.03 | locus YIL066C, strain RNR3, active compounds read low 0.992 | locus YIL073C, strain SPO22, active compounds read low 0.902 | locus YIL125W, strain kgd1, active compounds read low 1.04 | locus YIR030C, strain dcg1, active compounds read low 1.05 | locus YJL092W, strain hpr5, active compounds read low 1.01 | locus YJL095W, strain BCK1 (second series), active compounds read low 0.951 | locus YJL095W, strain BCK1, active compounds read low 0.893 and 0.915 | locus YJL115W, strain asf1, active compounds read low 1.02 | locus YJL129C, strain trk1, active compounds read low 0.934 | locus YJL134W, strain LCB3, active compounds read low 1.01 | locus YJL154C, strain vps35, active compounds read low 1.01 | locus YJL164C, strain tpk1, active compounds read low 0.919 | locus YJL166W, strain qcr8, active compounds read low 0.955 | locus YJL168C, strain set2, active compounds read low 1.02 | locus YJL187C, strain SWE1 (second series), active compounds read low 0.995 | locus YJL187C, strain SWE1, active compounds read low 0.976 | locus YJR043C, strain POL32, active compounds read low 1.01 | locus YJR066W, strain TOR1, active compounds read low 0.84
